Assay outcomes: PubChem BioAssay, National Center for Advancing Translational Sciences (NCATS)
ERK AVP block: blocks ERK signaling stimulated by vasopressin | HEK293-V1b, vasopressin-stimulated pERK AlphaScreen | Potency, µM (doses to about 57.5 µM), inactives show at the highest dose activity, negative = inhibition, most hits filed as inhibitors | hit rate 0.99% among 72,000; note: potency is the fitted concentration of half-maximal effect; % is set by controls: 0 for no effect and ±100 for the full control effect; nearly all actives have a fitted effect of over 55% in size
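V1b-HEK293 cells; cpd 30 min 37C; 25 nM vasopressin 5 min; lyse 10 min; AlphaScreen beads 5 hr RT. Normalized to DMSO basal and 25 nM vasopressin; AC50 by Hill fit.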
BRCT inh red: inhibitors of human BRCA1 BRCT-phosphoprotein interaction (red fluorophore) | P38398 | BRCT-phosphopeptide binding, red fluorescence polarization | Potency, µM (top dose mostly 76.9 µM), inactives show top-dose activity change, negative = inhibition, hits mostly inhibitors | hit rate 0.03% among 75,000 | AID 892; note: % is set by controls: 0 for no effect and ±100 for the full control effect
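Rhodamine-labelled pBACH1 10-mer (100 nM) bound to BRCT domain (100 nM) at pH 7.3; compounds incubated 12 min room temperature, polarization read. Free peptide defines full inhibition; unlabelled decapeptide titrated as control.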
USP2a inh: blocks human ubiquitin-specific protease USP2a | Potency, µM (doses to about 38.3 µM), inactives show at the top dose activity change, negative = inhibition, most hits filed as inhibitors | USP2a enzymatic assay, qHTS inhibition | hit rate 0.1% among 60,000; note: potency is the fitted concentration of half-maximal effect; nearly all actives have a fitted effect of over 60% in size
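20 nM USP2 core + cpd, 30 min RT; add 20 nM Ub-PLA2/20 uM NBD C6-HPC; read Ex460/Em535 at 0 h and 2.5 h. Normalized to NEM; qHTS curve fit/classification.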
YjeE inh: YjeE (TsaE) inhibition, E. coli; purified YjeE enzyme, qHTS inhibition assay; P0AF67; hit rate 0.05% among 71,000; Potency, µM
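Fluorescence polarization of a BODIPY Texas Red–ADP probe (2 uM) bound to purified YjeE (10 uM) was read after 15 min room-temperature incubation with compounds. Loss of polarization marks inhibitors; ADP serves as titrated control.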
Pol III holo inh: inhibitors of bacterial DNA polymerase III holoenzyme | Potency, µM (titrated, usually from 57.1 µM), for the others: at the top dose activity change, negative = inhibition | hit rate 0.25% among 71,000 | reconstituted DNA polymerase III holoenzyme replication, biochemical; note: potency is the fitted concentration of half-maximal effect; % is set by controls: 0 for no effect and ±100 for the full control effect
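Reconstituted *E. coli* holoenzyme (0.35 nM Pol III, 1 nM beta, 154 nM SSB, 2 nM primase) was preincubated with compound for 15 min at RT. Synthesis on 1.4 nM ssM13Gori ran 35 min, then was stopped with PicoGreen/EDTA and read as dsDNA fluorescence.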
BRCT PPI green: BRCA1 BRCT-phosphoprotein interaction inhibition. hit rate 0.05% among 75,000. BRCA1 BRCT-phosphopeptide binding, green fluorescence polarization. Potency, µM (highest dose often 76.9 µM), without a hit: top-dose activity change, negative = inhibition, most hits filed as inhibitors. P38398;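 note: potency is the fitted concentration of half-maximal effect; plate controls were peptide without protein for full effect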
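Compounds were incubated for 12 min at room temperature with a complex of 100 nM fluorescein-tagged pBACH1 decapeptide and 250 nM His-tagged BRCT protein. Buffer was phosphate pH 7.3 with EDTA, DTT and Tween 20. Disruption of binding lowers the polarization signal.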
Numbers without * were called inactive; [ ] = remark or other dose. Sampled rows, rich in hits. Any-hit rate of the full collection: about 1.3%. Calls come from the whole dose curve; as a rule, active = well fitted curve in the direction sought with a large enough effect; inconclusive = small, poorly fitted or top-dose-only effect, or another doubt; inactive = no such curve, though single readings can be large; an effect the other way counts as inactive or inconclusive.

What do the screens show for `COc1ccccc1-c1ccc2ncnc(NCc3ccccc3)c2c1`?
ERK AVP block: 15.8µM*; BRCT inh red: 1.0%; USP2a inh: 148.5%; YjeE inh: inactive; Pol III holo inh: 8.3%; BRCT PPI green: -0.6%

Results for N#CC1=C(SCC(=O)c2cc3ccccc3oc2=O)NC(=O)C(C#N)C12CCCC2 (centres undefined) ?
ERK AVP block: 25.1µM*; BRCT inh red: -1.0%; USP2a inh: 38.7%; YjeE inh: inactive; Pol III holo inh: -3.1%; BRCT PPI green: 91.2%

What do the screens show for `Cn1c(SCC(=O)c2ccccc2)nc2cccnc21`?
ERK AVP block: -28.8%; BRCT inh red: -2.2%; USP2a inh: -2.2%; YjeE inh: inactive; Pol III holo inh: -3.1%; BRCT PPI green: -1.9%

What do the screens show for `Cc1nn(C)c(C)c1CNC(=O)c1cc2n(n1)C(C(F)(F)F)CC(c1cccs1)N2` (centres undefined)?
ERK AVP block: 31.6µM*; BRCT inh red: 0.7%; USP2a inh: 51.0%; YjeE inh: inactive; Pol III holo inh: -0.3%; BRCT PPI green: 1.2%

Results for C=C(CO)[C@H]1Cc2c(ccc3c(=O)c4c(oc23)COc2cc(OC)c(OC)cc2-4)O1 ?
YjeE inh: inactive; Pol III holo inh: -2.9%

How did COc1ccc(N2C(=O)C(Cl)=C(N(CCO)Cc3ccccc3)C2=O)cc1 do in these assays?
ERK AVP block: 12.6µM*; BRCT inh red: -0.4%; USP2a inh: 9.3%; YjeE inh: inactive; Pol III holo inh: -6.3%; BRCT PPI green: -0.7%

What do the screens show for `CCOc1ccc(-c2nc(C#N)c(N3CCCCCC3)o2)cc1`?
ERK AVP block: 20µM*; BRCT inh red: 0.3%; YjeE inh: inactive; Pol III holo inh: 3.7%; BRCT PPI green: -0.8%

How did Cc1nc2ccccc2c2oc(C(=O)N3CCc4ccccc4C3)cc12 do in these assays?
ERK AVP block: 7.94µM*; BRCT inh red: -0.7%; YjeE inh: inactive; Pol III holo inh: -12.3%; BRCT PPI green: 15.8%

What do the screens show for `Cc1ccc(NC(=O)C2CCN(S(=O)(=O)c3cccc4cccnc34)CC2)nc1`?
ERK AVP block: 31.6µM*; BRCT inh red: -2.2%; YjeE inh: inactive; Pol III holo inh: -8.2%; BRCT PPI green: 0.6%

How did O=C(O)CCCc1ccc2ccc3ccccc3c2c1 do in these assays?
ERK AVP block: -2.3%[11.5 µM]; BRCT inh red: 1.6%[15.4 µM]; YjeE inh: inactive; Pol III holo inh: -12.1%[11.4 µM]; BRCT PPI green: 0.4%[15.4 µM]

Results for CN(C)c1ccc(C(=C2C=CC(=[N+](C)C)C=C2)c2ccc(N(C)C)cc2)cc1 ?
ERK AVP block: 10µM*; BRCT inh red: -4.4%; USP2a inh: 10µM*; YjeE inh: 5.01µM*; Pol III holo inh: 39.8µM*; BRCT PPI green: -1.8%[3.08 µM]

How did O=C1CCC(C(=O)Nc2cccc3ccccc23)N1 (centres undefined) do in these assays?
ERK AVP block: -8.2%; BRCT inh red: 0.4%; USP2a inh: -6.6%; YjeE inh: inactive; Pol III holo inh: 3.9%; BRCT PPI green: -0.6%

How did O=C(CSc1nc2ccccc2c(=O)[nH]1)c1ccc(O)c(O)c1 do in these assays?
ERK AVP block: 15.8µM*; BRCT inh red: 0.7%; USP2a inh: 0.4%; YjeE inh: inactive; Pol III holo inh: inconclusive; BRCT PPI green: -0.5%

Results for COc1ccc(-c2cc(CCCC(=O)NCc3ccccn3)no2)cc1 ?
ERK AVP block: -11.6%; BRCT inh red: 0.3%; YjeE inh: inactive; Pol III holo inh: -5.1%; BRCT PPI green: -2.7%

How did Cc1c(C(=O)OC2CCCC2)[nH]c2c1C(=O)CC(c1ccco1)C2 (centres undefined) do in these assays?
ERK AVP block: 25.1µM*; BRCT inh red: 0.1%; YjeE inh: inactive; Pol III holo inh: -2.5%; BRCT PPI green: -0.5%
